Hit rate of the full screen: of about 1,300 compounds, about 980 (75%) were called active. Not shown: some 4% with an inconclusive outcome. This is one part of the list.
The compounds below were run against Sulfhydryl oxidase 1 (Homo sapiens) (UniProt O00391) (assay: inhibition of human sulfhydryl oxidase QSOX1 – biochemical, HyperBlu H2O2 luminescence, HTS, primary screen (AID 1347420; further: values above 100% were filed as inconclusive)). Settings: recombinant QSOX1, HyperBlu H2O2 luminescence; at 12.5 µM; active compounds read high; active = any value above zero.
Sequence of Sulfhydryl oxidase 1 (Homo sapiens) (O00391 whole entry, looked up): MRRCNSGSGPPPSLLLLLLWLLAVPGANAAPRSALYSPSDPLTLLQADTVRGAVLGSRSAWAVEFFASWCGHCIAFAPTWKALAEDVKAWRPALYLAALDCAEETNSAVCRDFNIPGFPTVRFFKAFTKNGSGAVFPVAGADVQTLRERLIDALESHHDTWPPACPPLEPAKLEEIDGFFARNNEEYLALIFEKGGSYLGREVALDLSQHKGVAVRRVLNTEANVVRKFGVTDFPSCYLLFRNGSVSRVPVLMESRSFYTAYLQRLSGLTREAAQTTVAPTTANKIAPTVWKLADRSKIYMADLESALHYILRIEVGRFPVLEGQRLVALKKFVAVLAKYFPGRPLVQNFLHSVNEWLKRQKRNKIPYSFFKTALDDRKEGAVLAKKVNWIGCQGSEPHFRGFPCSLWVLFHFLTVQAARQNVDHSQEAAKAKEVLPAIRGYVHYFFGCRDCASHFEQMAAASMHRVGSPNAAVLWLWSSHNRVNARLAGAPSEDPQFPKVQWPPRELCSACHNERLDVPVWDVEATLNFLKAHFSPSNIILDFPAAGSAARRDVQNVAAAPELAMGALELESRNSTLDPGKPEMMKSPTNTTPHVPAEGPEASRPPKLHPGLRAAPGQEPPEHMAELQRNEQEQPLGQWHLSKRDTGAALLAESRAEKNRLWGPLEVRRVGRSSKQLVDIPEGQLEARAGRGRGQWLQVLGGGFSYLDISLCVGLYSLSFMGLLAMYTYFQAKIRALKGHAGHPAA
`COC(=O)C(C)(N)Cc1ccc(O)cc1` (stereo not drawn) was tested, and the inhibition was 2.3% (active).
In the case of `COc1ccc(CCN(C)CCCC(C#N)(c2cc(OC)c(OC)c(OC)c2)C(C)C)cc1OC` (stereo not drawn), the inhibition is reported as 17% (active).
`C[C@]12C=CC(=O)C=C1CC[C@H]1[C@@H]3C[C@@H](O)[C@](O)(C(=O)CO)[C@@]3(C)C[C@H](O)[C@@]12F` was tested, and the inhibition was 26.2% (active).
With `Nc1ccn([C@@H]2O[C@H](CO)[C@@H](O)C2O)c(=O)n1` (stereo partly drawn) the inhibition was -7% (inactive).
`O=[N+]([O-])c1ccc2c(c1)S(=O)(=O)C=C2` was tested, and the inhibition was 39.1% (active).
For `CC(C)NCC(O)COc1cccc2[nH]ccc12` (stereo not drawn), the inhibition was 8% (active).
`NC(=O)c1ncn([C@@H]2O[C@H](CO)[C@@H](O)[C@H]2O)c1O` was tested, and the inhibition was 9.1% (active).
With `O=C(c1ccc(OCCCc2cnc[nH]2)cc1)C1CC1` the inhibition was 8% (active).
`Cc1cc(C(C)(C)C)c(O)c(C)c1CC1=NCCN1` was tested, and the inhibition was 11.2% (active).
For `Nc1ccn([C@H]2CC[C@@H](CO)O2)c(=O)n1`, the inhibition was 9.9% (active).
For `CCN(CC)CCNC(=O)c1cc(Cl)c(N)cc1OC`, the inhibition was 2.2% (active).
`CCCCOC(=O)NS(=O)(=O)c1sc(CC(C)C)cc1-c1ccc(Cn2c(CC)nc3c(C)cc(C)nc32)cc1` was tested, and the inhibition was 15.1% (active).
`Cc1ccc(S(=O)(=O)NC(=O)NN2CCCCCC2)cc1` was tested, and the inhibition was 49.9% (active).
For `CCCNC(=O)NS(=O)(=O)c1ccc(Cl)cc1`, the inhibition was 0.5% (active).
For `COc1ccc(/C=C2\COc3ccc(C)cc3C2=O)cc1O`, the inhibition was 75.9% (active).
In the case of `CC(N)(Cc1ccc(O)cc1)C(=O)O` (stereo not drawn), the inhibition is reported as 50.5% (active).
In the case of `COc1cc(OC)c(/C=C2/C(=O)Nc3ccccc32)c(OC)c1`, the inhibition is reported as 44.2% (active).
In the case of `CN(C)CCCO[C@@H]1[C@H]2OC(C)(C)O[C@H]2O[C@@H]1C(O)CO` (stereo partly drawn), the inhibition is reported as 14.7% (active).
With `CN(C)CC[C@@H](c1ccc(Cl)cc1)c1ccccn1` the inhibition was 3.5% (active).
For `C[C@]12CC[C@@H]3c4ccc(O)cc4CC[C@H]3[C@@H]1CC[C@@H]2O`, the inhibition was 24.6% (active).
`NC(=O)N1c2ccccc2C=Cc2ccccc21` was tested, and the inhibition was 12.3% (active).
`CCCCCCCCCC[Si](C)(C)CCC(=O)NC(Cc1ccc(C)cc1)c1ccccc1` (stereo not drawn) was tested, and the inhibition was 19.6% (active).
In the case of `S=C(Nc1ccccc1)Nc1nccs1`, the inhibition is reported as 35.5% (active).
In the case of `NC(N)=NCCCCN=C(N)N`, the inhibition is reported as 7% (active).
With `CCCCCCN(CCCCCC)C(=O)Cc1c(-c2ccc(F)cc2)[nH]c2ccccc12` the inhibition was 22.4% (active).
For `Cc1cc(C(C)(C)C)cc(C)c1CC1=NCCN1`, the inhibition was 5% (active).
In the case of `C[N+](C)(C)CCOP(=O)(O)OP(=O)([O-])OC[C@H]1O[C@@H](n2ccc(N)nc2=O)C(O)[C@H]1O` (stereo partly drawn), the inhibition is reported as 20.6% (active).
With `CCCCCCC(=O)OC1CC(C)(C)NC(C)(C)C1` the inhibition was -7.9% (inactive).
In the case of `Cc1ccc([N+](=O)[O-])cc1S(=O)(=O)N(C)C`, the inhibition is reported as -9.6% (inactive).
With `NC(=O)c1cn(Cc2c(F)cccc2F)nn1` the inhibition was -7.2% (inactive).
`O=C(O)C1CN(CCCP(=O)(O)O)CCN1` (stereo not drawn) was tested, and the inhibition was 37% (active).
In the case of `Cc1cn([C@H]2C[C@@H](N=[N+]=[N-])[C@@H](CO)O2)c(=O)[nH]c1=O`, the inhibition is reported as 18.1% (active).
With `CC(N)(Cc1ccc(O)c(O)c1)C(=O)O` (stereo not drawn) the inhibition was 31.2% (active).
With `CC1=C(C(=O)O)N2C(=O)[C@@H](NC(=O)C(N)c3ccccc3)[C@H]2SC1` (stereo partly drawn) the inhibition was 37.1% (active).
`NC(CO)C(=O)NNCc1ccc(O)c(O)c1O` (stereo not drawn) was tested, and the inhibition was 24.2% (active).
`C=C1C[C@@]23CC[C@H]4[C@@](C)(CCC[C@@]4(C)C(=O)OC4OC(CO)C(O)C(O)C4O)[C@@H]2CCC1(OC1OC(CO)C(O)C(O)C1OC1OC(CO)C(O)C(O)C1O)C3` (stereo partly drawn) was tested, and the inhibition was -13.9% (inactive).
For `CC(C)NCC(O)COc1ccc(CC(N)=O)cc1` (stereo not drawn), the inhibition was 7.4% (active).
In the case of `NC(N)=NC(=O)c1nc(Cl)c(N2CCCCCC2)nc1N`, the inhibition is reported as 24.3% (active).
For `Nn1nnc2ccccc21`, the inhibition was 21.7% (active).
For `CC(=O)CCCCn1c(=O)c2c(ncn2C)n(C)c1=O`, the inhibition was 13.8% (active).
For `CC(C)(C)NCC(O)COc1nsnc1N1CCOCC1` (stereo not drawn), the inhibition was 3.8% (active).
`O=c1cc(-c2ccccc2F)[nH]c2cc3c(cc12)OCO3` was tested, and the inhibition was 6.4% (active).
For `CCCCC/C=C\CC(O)/C=C/c1cccc(CC(O)CCCCO)n1` (stereo not drawn), the inhibition was -9.6% (inactive).
With `COc1ccc2c(c1)CCC1C2CC[C@@]2(C)C1CC[C@@H]2NCCCCCCN1C(=O)C=CC1=O` (stereo partly drawn) the inhibition was 7.6% (active).
In the case of `OCCN1CCN(CCCN2c3ccccc3C=Cc3ccccc32)CC1`, the inhibition is reported as 47.2% (active).
`CC1=C(CC(=O)O)c2cc(F)ccc2/C1=C\c1ccc(S(C)=O)cc1` (stereo not drawn) was tested, and the inhibition was 14.1% (active).
`CN(C)C(=O)n1nnnc1Cc1ccc(-c2ccccc2)cc1` was tested, and the inhibition was 2.4% (active).
With `Nc1nc(Nc2ccccc2)nc2c1ncn2[C@@H]1O[C@H](CO)[C@H](O)C1O` (stereo partly drawn) the inhibition was 8.8% (active).
`C[C@]12CCC(=O)C=C1CC[C@@H]1[C@@H]2[C@@H](O)C[C@@]2(C)[C@H]1CC[C@]2(O)C(=O)CO` was tested, and the inhibition was 9% (active).
`COc1cc([C@@H]2c3cc4c(cc3[C@H](O)C3COC(=O)[C@@H]32)OCO4)cc(OC)c1OC` (stereo partly drawn) was tested, and the inhibition was 10.7% (active).
`COc1ccc(C(=O)NCc2cccnc2)cc1C(=O)NCc1cccnc1` was tested, and the inhibition was 1.3% (active).
For `O=C(CCCCCN1CCN(c2ccccc2-c2ccccc2)CC1)NC1CCCc2ccccc21` (stereo not drawn), the inhibition was 22.8% (active).
`CCCC(CCC)C(=O)O` was tested, and the inhibition was 40.8% (active).
With `COc1ccc(CN(CCN(C)C)c2ccccn2)cc1` the inhibition was 36.6% (active).
With `C1CCc2nnnn2CC1` the inhibition was 15.2% (active).
For `O=C(Nc1ccncc1)c1cc([N+](=O)[O-])ccc1Cl`, the inhibition was 41.9% (active).
For `Cc1ccc(C(=O)Nc2ccc(S(=O)(=O)[O-])c3c2C(S(=O)(=O)[O-])=[C+]C(S(=O)(=O)O)=[C+]3)cc1NC(=O)c1cccc(NC(=O)Nc2cccc(C(=O)Nc3cc(C(=O)Nc4ccc(S(=O)(=O)[O-])c5c4C(S(=O)(=O)[O-])=[C+]C(S(=O)(=O)O)=[C+]5)ccc3C)c2)c1`, the inhibition was 17.8% (active).
`Nc1ncnc2c1ncn2[C@@H]1O[C@H](COP(=O)(O)CP(=O)(O)OP(=O)(O)O)[C@H](O)C1O` (stereo partly drawn) was tested, and the inhibition was 13.7% (active).
For `CC(C)NCC(O)c1ccc(NS(C)(=O)=O)cc1` (stereo not drawn), the inhibition was 4.1% (active).
`O=C1CCc2cc(OCCCCc3nnnn3C3CCCCC3)ccc2N1` was tested, and the inhibition was 11.5% (active).
`CCCC[C@@]1(C2CCCC2)Cc2cc(OCC(=O)O)c(Cl)c(Cl)c2C1=O` was tested, and the inhibition was 25.1% (active).
In the case of `CN1C[C@H](C(=O)N[C@]2(C)O[C@@]3(O)[C@@H]4CCCN4C(=O)[C@H](Cc4ccccc4)N3C2=O)C[C@@H]2c3cccc4[nH]cc(c34)C[C@H]21`, the inhibition is reported as 50.6% (active).
`O=C(O)C1=CCCNC1` was tested, and the inhibition was 5.6% (active).
`NC(N)=NC(N)=Nc1cccc(Cl)c1` was tested, and the inhibition was 25.1% (active).
In the case of `CCC(=O)c1ccc2c(c1)N(CCCN(C)C)c1ccccc1S2`, the inhibition is reported as 96.5% (active).
In the case of `c1cnc2c(c1)ccc1cccnc12`, the inhibition is reported as 9.8% (active).
With `NS(=O)(=O)c1cc2c(cc1Cl)NCNS2(=O)=O` the inhibition was 9.5% (active).
In the case of `NC/C=C/C(=O)O`, the inhibition is reported as 1.4% (active).
For `CCc1c(C)[nH]c2c1C(=O)C(CN1CCOCC1)CC2` (stereo not drawn), the inhibition was 17.7% (active).
`CC(C)(C)c1ccc(S(=O)(=O)/C=C/C#N)cc1` was tested, and the inhibition was 3.4% (active).
In the case of `CC(C)(C=O)Cc1cc(C(C)(C)C)c(O)c(C(C)(C)C)c1`, the inhibition is reported as 2.8% (active).
`CN1CCC(=C2c3ccccc3C=Cc3ccccc32)CC1` was tested, and the inhibition was -2.7% (inactive).
`CC(C)(Oc1ccc(C2CC2(Cl)Cl)cc1)C(=O)O` (stereo not drawn) was tested, and the inhibition was -2.9% (inactive).
In the case of `CC(C)NC[C@H](O)c1ccc(O)c(O)c1`, the inhibition is reported as 38.5% (active).
For `O=C(O)CP(=O)(O)O`, the inhibition was 10% (active).
For `COc1cccc2c1[C@@H]1CN(CCCCn3c(=O)[nH]c4c(sc5ncc(-c6ccccc6)nc54)c3=O)C[C@@H]1CO2`, the inhibition was 47% (active).
With `C[C@](Cc1ccc(O)c(O)c1)(NN)C(=O)O` the inhibition was 44.1% (active).
For `NC[C@H](O)c1ccc(O)c(O)c1`, the inhibition was 55.1% (active).
`COc1nc(C)nc(Cl)c1NC1=NCCN1` was tested, and the inhibition was 12.9% (active).
`CCCCCN(C)CCC(O)(P(=O)(O)O)P(=O)(O)O` was tested, and the inhibition was -4.8% (inactive).
With `COc1ccccc1N1CCN(CCN2C(=O)CC3(CCCC3)CC2=O)CC1` the inhibition was 61.3% (active).
In the case of `CCCNCC(O)COc1ccccc1C(=O)CCc1ccccc1` (stereo not drawn), the inhibition is reported as 9.1% (active).
For `C[C@H](NC(CCc1ccccc1)C(=O)O)C(=O)N1CCC[C@H]1C(=O)O` (stereo partly drawn), the inhibition was -5.7% (inactive).
For `CN1CCN(c2nc3cc(C(F)(F)F)ccc3n3cccc23)CC1`, the inhibition was 12.2% (active).
In the case of `CC(C)NC[C@H](O)COc1ccc(CC(N)=O)cc1`, the inhibition is reported as -4.6% (inactive).
With `CSc1ccc2c(c1)C(N1CCN(C)CC1)Cc1ccccc1S2` (stereo not drawn) the inhibition was 1.3% (active).
In the case of `O=c1onc2cnc3ccccc3n12`, the inhibition is reported as 6.8% (active).
For `CCCCC[C@H](CC(=O)NO)C(=O)N[C@H](C(=O)N1CCC[C@H]1CO)C(C)C`, the inhibition was -27.8% (inactive).
`NC(=O)OCC(COC(N)=O)c1ccccc1` was tested, and the inhibition was 6.4% (active).
In the case of `NC(=O)CNCCC(c1ccccc1)c1ccccc1`, the inhibition is reported as 1.3% (active).
For `COc1ccc(/C=C/C(=O)Nc2ccccc2C(=O)O)cc1OC`, the inhibition was 4.9% (active).
In the case of `CC(=O)[C@H]1CC[C@H]2[C@@H]3CCC4=CC(=O)CC[C@]4(C)[C@H]3CC[C@]12C`, the inhibition is reported as 12.3% (active).
`O=C(O)C1CCCN(CCC=C(c2ccccc2)c2ccccc2)C1` (stereo not drawn) was tested, and the inhibition was 3.5% (active).
For `CCN(CC)CCCN(c1ccccc1)C1Cc2ccccc2C1`, the inhibition was 94.2% (active).
`CN1CCC2(CCN3CCc4c(oc5ccccc45)C3C2)N(C)C1=O` (stereo not drawn) was tested, and the inhibition was 4.5% (active).
With `O=C1NCc2c1c1c3ccccc3[nH]c1c1[nH]c3ccccc3c21` the inhibition was 13.3% (active).
With `COCc1nc2c([nH]1)c(=O)n(C)c(=O)n2CC(C)C` the inhibition was 3% (active).
For `C1COC(NC(C2CC2)C2CC2)=N1`, the inhibition was -6.7% (inactive).

Source: PubChem BioAssay AID1347420 (Sanford-Burnham Center for Chemical Genomics, 2020)
